An excerpt weighted towards active compounds, which were near 3.5% of everything screened.
mHTT CaM bind: mHTT-calmodulin interaction abrogation; AID 1671202; inhibition, % at 15 µM; AlphaScreen His-mHTT/GST-CaM binding, luminescence; 3.6% of 190,000 active;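 also: 0% = both proteins with DMSO and 100% = one protein alone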
Pf apPOL block: Pf-apPOL DNA polymerase inhibition; inhibition, % at 10 µM; 0.25% of 210,000 active; Recombinant Pf-apPOL, molecular beacon fluorescence, 1.5 h; AID 1794808
Numbers without * were called inactive; x = not tested or not shown; ! = a repeat was not active. Rule as the data show it: active = inhibition above about 50%; inactive = the rest.

SMILES | mHTT CaM bind | Pf apPOL block
CCOc1cc(C(Nc2ccccn2)c2ccc3cccnc3c2O)ccc1OC (centres undefined) | 100* | -6
N#Cc1nc(COc2ccc(Br)cc2)oc1N1CCC(C(N)=O)CC1 | 23 | -1
CCCNc1cc(N2CCC(CCC(=O)NCCN3CCOCC3)CC2)ncn1 | 4 | 0
CCCC1CCC2(CCCN2CCOC(=O)Nc2ccc(Br)cc2)CC1 (centres undefined) | 96* | -10
CN(C)C(=O)c1cccc2c1NC(c1ccc(Cl)cc1Cl)C1CC=CC21 (centres undefined) | 4 | -4
O=C(Cc1ccc(Cl)cc1)Nc1ccccc1NC(=O)Cc1ccc(Cl)cc1 | -5 | 3
Cc1ccc2c(c1)c1c(n2CC(O)CNCc2ccco2)CCCC1 (centres undefined) | 55* | 0
O=C1CCC(=O)N1c1ccc(Cc2ccc(N3C(=O)CCC3=O)cc2)cc1 | -3 | -1
Cc1cccn2c(=O)c3cc(C(=O)NCc4ccco4)c(=N)n(CCc4ccccc4)c3nc12 | 50* | -8
COc1ccc(Nc2cc(C)nc(NCCNC(=O)C3CCC(=O)N3)n2)cc1 (centres undefined) | -8 | -7
CCc1cc2c(=O)c(-c3nc4ccccc4n3C)c(COCC(=O)O)oc2cc1OC(=O)C(C)(C)C | 51* | -3
C(C=Cc1ccn[nH]1)=Cc1ccccc1 | x | -10
COc1cccc(-c2nnc(NC(=O)c3ccc(S(=O)(=O)N(C)Cc4ccccc4)cc3)o2)c1 | 5 | -1
Fc1ccc(NC/C=C/c2ccco2)cc1Cl | 91* | -2
CCS(=O)(=O)c1ccc(-c2nnc(NC(=O)c3c[nH]c4ccccc34)o2)cc1 | 13 | -85
O=C(Nc1ccc2c(c1)OCO2)C1CCN(c2cc(N3CCCC3)ncn2)CC1 | 61* | -6
Cc1cc(C)c(CNC(=O)C2CCCN(c3cn[nH]c(=O)c3)C2)c(C)c1 (centres undefined) | -4 | 2
CCC(=O)N1CCc2sc(S(=O)(=O)Nc3ccc(F)cc3)cc2C1 | 51* | -6
Cc1oc(C(=O)O)cc1COc1cccc2cccnc12 | 74* | 0
CC(C)C(=O)N1CCc2c(c(C(=O)NCc3ccc4c(c3)OCO4)nn2C)C1 | 6 | -14
Cc1cccc(C(=O)N2CCC(=O)N([C@H](COCc3ccccc3)Cc3ccccc3)CC2)c1 | 65*! | -6
COC(=O)c1cc2ccccc2oc1=O | -2 | -1
NC(=O)Cn1nc(-c2ccc(Cl)cc2)c2ccccc2c1=O | -1 | 1
O=C(Nc1ccc2c(c1)OCO2)C(=O)NC(c1ccccc1)c1ccccc1 | -8 | -7
Cc1c(C(=O)O)cccc1-c1ccc(/C=C/[N+](=O)[O-])o1 | 3 | -12
SMILES | mHTT CaM bind | Pf apPOL block
O=C(Nc1ccc(F)cc1)C1CC(=O)N(c2ccc(Br)cc2)C1 (centres undefined) | -2 | -2
O=C(Cc1csc(Nc2ccc(Cl)cn2)n1)Nc1ccc(OC(F)(F)F)cc1 | 12 | -8
COc1ccc(/C=C2\SC(=O)N(CN3CCOCC3)C2=O)c(OC)c1 | 28 | -1
COc1ccc(NC(=O)c2c(NCc3ccccn3)sc3c2CCC3)cc1 | 59* | -17
CCCCC(=O)c1ccc(OCC)cc1 | -12 | -2
O=C1OC(c2ccc(Cl)cc2)=NC1=C(Cl)Cl | 0 | 0
O=C(Nc1cc(F)ccc1F)N1CCn2cccc2C1Cc1ccccc1 (centres undefined) | -2 | -2
CC(C)NC(=O)N1CCCC(c2cccc(C(=O)NCc3ccc(N(C)C)cc3)c2)C1 (centres undefined) | 17 | -8
Cc1ccc(CNC(=O)c2cnn3c(C)c(Cc4cccc(Cl)c4)c(C)nc23)cc1 | 4 | -5
CCOc1cc(C(=O)Nc2c3c(nn2-c2cccc(C)c2)CSC3)cc(OCC)c1OCC | 25 | -4
COc1ccc(NC(=O)CSc2nnc(-c3ccc(Br)cc3)o2)cc1 | -3 | 0
CN(C)c1ccc(Nc2nc(-c3ccccn3)cs2)cc1 | 100* | -17
CCCc1cc(=O)n2[nH]c(Cc3ccccc3)c(-c3ccccc3OC)c2n1 | 0 | 2
Cc1cc(C)n2nc(SCC(=O)Nc3ccc(C)c(Cl)c3)nc2n1 | 51* | -9
COc1ccc(C(=O)N2CCC(n3c(-c4ccoc4)nc4cccnc43)C2)cc1OC (centres undefined) | 20 | -4
O=C(c1ccno1)N1CCC(c2nnc(-c3ccco3)s2)CC1 | -12 | 4
COc1ccc2cc3cc(C(=O)Nc4ccc(OC)c(Cl)c4)oc3nc2c1 | 48 | 2
NNc1ncnc2sc3c(c12)CCC3 | 100* | -3
Cn1nc(C(=O)NCc2ccccc2)c2c1CCN(C(=O)c1cccc(Cl)c1)C2 | 81* | -11
O=C(Nc1ccc(F)cc1)C1CC(=O)N(Cc2ccccc2)C1 (centres undefined) | -2 | -5
Cc1ccc(C)c(C(Nc2ccccn2)c2ccc3cccnc3c2O)c1 (centres undefined) | 97* | 4
C#CCSc1nc(C)c2cc(C)cc(C)c2n1 | -27 | 1
O=C(c1ccc(F)cc1F)N1CCC(n2nc(-c3ccsc3)ccc2=O)CC1 | 100* | -5
O=C(NCCn1nc(-c2ccccc2)ccc1=O)c1ccc(-n2cccc2)cc1 | 63* | -6
COc1ccc(C2/C=C\CN(C(=O)c3ccccc3)CC(=O)N2Cc2ccc(F)cc2)cc1 (centres undefined) | 31 | -1
SMILES | mHTT CaM bind | Pf apPOL block
Cc1ccc2cccc(I)c2n1 | x | -5
COc1ccc(Br)cc1/C=C1/C(=O)N(c2ccccc2)N=C1C | 7 | -1
COCc1c(C#N)c(Nc2cccc(C(F)(F)F)c2)nc(C)c1[N+](=O)[O-] | 9 | -4
CNc1c(Cl)ccc2c1C(=O)c1ccccc1C2=O | 14 | 2
COC(=O)Oc1ccc2c(=O)c(-c3ccccc3OC)coc2c1 | 50* | 2
COc1cccc(CNC(=O)c2cn3cc(Cl)ccc3n2)c1 | 1 | -3
O=C(Nc1c(F)cccc1F)N1CCc2[nH]cnc2C1c1ccccn1 (centres undefined) | 56* | -8
Cc1ccc(NC(=O)Cc2nc(-c3cccnc3)n[nH]2)cc1 | -3 | 0
CN(CCCNC(=O)C1(n2cccc2)CCCCC1)Cc1ccccc1 | 27 | -16
COc1ccc(/C=C/C2=NC(=C\c3ccc4c(c3)OCO4)/C(=O)O2)cc1 | -1 | -3
CN(C)c1ccc(C2CC(c3ccccc3)=NN2C(=O)c2ccc(F)cc2)cc1 (centres undefined) | 13 | 1
C[C@H](CCC(=O)OCc1cn(CC(=O)c2ccc(O)cc2)nn1)[C@H]1CC[C@H]2[C@@H]3CC[C@@H]4C[C@H](O)CC[C@]4(C)[C@H]3C[C@H](O)[C@]12C | 26 | 1
CC(=O)N1CCc2cc(Br)cc(S(=O)(=O)NCCc3ccccc3Cl)c21 | 11 | -10
COc1ccc(NC(=O)N2CCn3cccc3C2Cc2ccccc2)cc1OC (centres undefined) | 59* | 2
Cc1n[nH]c(C)c1Sc1ccccc1N=Cc1ccc(C(=O)O)cc1 | 2 | -3
COc1cccc(/C=C2\N=C(c3cccc(OC)c3)OC2=O)c1 | 2 | 0
COc1cccc2c1OC1(C)CC2NC(=O)N1c1cccc(C(F)(F)F)c1 (centres undefined) | 0 | 8

Compound activity as filed in PubChem.
